# In the library only some 9% were active in any assay of this set; here they are far more common.
# 12-LOX inh = ALOX12 (human) lipoxygenase inhibition; P18054; purified 12hLO, xylenol orange hydroperoxide absorbance; Potency, µM (doses to about 108 µM), for inactives: at the top dose activity change, negative = inhibition, actives largely listed as inhibitors; 580,000 compounds, 1.1% hits; further: on the % scale 0 is the no-effect control and ±100 the full control effect
#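 Purified human 12hLO at 150 nM in 25 mM Hepes, 0.01% Triton X-100, pH 7.0, preincubated 15 min at room temperature with compound. Reaction started with 40 uM arachidonic acid, 30 min at room temperature. Hydroperoxide measured by Fe-xylenol orange, 573/405 nm absorbance ratio.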
# G9a inh = inhibitors of human histone lysine methyltransferase G9a. Q96KQ7. G9a H3K9 monomethylation, AlphaScreen, 2 h. Potency, µM (highest dose often 102 µM), for the others: at the highest dose activity, negative = inhibition, hits mostly inhibitors. 350,000 compounds, 8.8% hits; further: on the % scale 0 is the no-effect control and ±100 the full control effect; nearly all actives have a fitted effect of over 75% in size
# Target sequence (Q96KQ7 913-1193 limits assumed): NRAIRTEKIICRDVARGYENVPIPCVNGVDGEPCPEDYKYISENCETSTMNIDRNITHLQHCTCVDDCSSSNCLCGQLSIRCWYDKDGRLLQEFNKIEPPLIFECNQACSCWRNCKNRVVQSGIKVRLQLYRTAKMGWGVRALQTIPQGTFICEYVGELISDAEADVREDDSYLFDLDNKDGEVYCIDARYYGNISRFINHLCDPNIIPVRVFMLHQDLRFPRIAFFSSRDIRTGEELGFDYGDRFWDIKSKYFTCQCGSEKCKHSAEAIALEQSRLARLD
#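 Methyltransferase reactions run at room temperature for 2 h (20 nM enzyme, 500 nM biotin-H3K9 peptide, 20 uM SAM) after a 15 min compound preincubation; product detected by AlphaScreen beads and anti-H3K9me1 antibody.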
# JMJD2A Tudor = blocks the human JMJD2A Tudor domain; O75164; AlphaScreen JMJD2A-Tudor / H3K4me3 peptide binding; Potency, µM (titrated, usually from 114 µM), for the others: at the highest dose activity change, negative = inhibition, actives largely listed as inhibitors; 390,000 compounds, 4.4% hits; further: on the % scale 0 is the no-effect control and ±100 the full control effect; nearly all actives have a fitted effect of over 50% in size
# HP1b chromo inh = HP1-beta chromodomain-methylated histone interaction inhibition; Potency, µM (titrated, usually from 114 µM), inactives show top-dose activity change, negative = inhibition, usual class: inhibitors; P83916; AlphaScreen HP1-beta / biotin-H3K9me3 peptide binding; 390,000 compounds, 0.56% hits; further: nearly all actives have a fitted effect of over 70% in size
# Target sequence (P83916 whole entry, looked up): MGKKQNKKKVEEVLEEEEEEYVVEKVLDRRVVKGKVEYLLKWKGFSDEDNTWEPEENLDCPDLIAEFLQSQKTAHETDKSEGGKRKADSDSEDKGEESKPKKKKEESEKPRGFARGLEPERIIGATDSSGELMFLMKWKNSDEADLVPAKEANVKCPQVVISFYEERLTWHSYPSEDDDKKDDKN
#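 HP1-beta protein (50 nM final) preincubated 30 min at room temperature with biotinylated H3(1-18)K9me3 peptide (50 nM) in PBS pH 7.4, 0.01% Tween-20, then compound added for 30 min. AlphaScreen streptavidin donor/nickel chelate acceptor beads (10 ug/mL final), 30 min dark, luminescence read.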
# BAZ2B block = inhibitors of human BAZ2B bromodomain; Q9UIF8; AlphaScreen BAZ2B-H3K14Ac peptide displacement; Potency, µM (highest dose often 114 µM), for the others: at the highest dose activity change, negative = inhibition, usual class: inhibitors; 360,000 compounds, 4.4% hits; AID 504333; further: on the % scale 0 is the no-effect control and ±100 the full control effect; nearly all actives have a fitted effect of over 60% in size
#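 Inhibition is scored as reduced AlphaScreen emission. The BAZ2B/b-H3(5-23)K14Ac complex (50 nM each) in PBS pH 7.4, 0.01% Tween-20 meets compound (up to 110 uM) for 30 min at RT before bead addition.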
# PLK1 PBD inh = inhibitors of human PLK1 polo-box domain binding | Plk1 PBD binding of FITC phosphopeptide, fluorescence polarization | Potency, µM, for the others: max response, negative = inhibition, usual class: inhibitors | 360,000 compounds, 2.8% hits | AID 720504; further: series mostly up to about 57 µM; on the % scale 0 is the no-effect control and ±100 the full control effect; nearly all actives have a fitted effect of over 65% in size
# Starred values were filed as active, the others as inactive; ? = inconclusive; . = no result shown; ! = a repeat was not active; [ ] = another dose, or the depositor's remark. The call rests on the fitted dose curve; in most records, active means well fitted curve in the direction sought with a large enough effect; inconclusive means small, poorly fitted or top-dose-only effect, or another doubt; inactive means no such curve, though single readings can be large; an effect the other way counts as inactive or inconclusive. Potency means the concentration at half of the fitted maximal effect.
SMILES,12-LOX inh,G9a inh,JMJD2A Tudor,HP1b chromo inh,BAZ2B block,PLK1 PBD inh
CC(=O)NC1(C)CCN(Cc2ccccc2-c2cccc(C(C)=O)c2)C1 (stereo not drawn),35µM*,.,.,.,.,.
Cc1c(Cl)cccc1NC(=O)c1ncn[nH]1,34%,11µM*,25µM*,28%,20µM*,-4%
CCN(CC)CCNC(=O)c1ccc(NC(=O)Cc2ccc(OC)c(S(=O)(=O)N3CCOCC3)c2)cc1,392%,.,-8%,31%,.,-5%
COc1cccc(CN(C)CC(=O)NC(=O)NCc2ccco2)c1,17%,11%[12.7 µM],89µM*,50µM*,50µM*,-16%
CCOC(=O)c1cc(-c2ccco2)nc2c1c(C)nn2-c1ccccc1,35µM*!,?,47%,22%,.,-12%
O=C1C(Cc2ccccc2)C(c2ccccc2)N1c1ccccc1 (stereo not drawn),8%,60%[12.7 µM],49%,81%,24%,3%
O=C1N(Cc2cccnc2)C[C@@H]2C[C@@H](c3cccc(OCc4ccccc4)c3)N3CCC[C@@]123,-6%,.,-34%,13%,-14%,-7%
CC(C)(C)NC(=O)C(c1ccncc1)N(Cc1ccc(F)cc1)C(=O)c1ccc(-c2ccccc2)[nH]1 (stereo not drawn),-10%,28µM*,?,-6%,?,-9%
COc1cc2c(c(OC)c1CC=C(C)C)C[C@H](c1ccc(O)cc1O)CO2,-28%,.,56µM*,-31%,.,1%
COC(=O)c1ccc(-n2c(CCC(=O)O)ccc2-c2ccc(C)cc2)cc1,-33%,14µM*!,?,13%,45µM*,-18%
COc1ccc(-c2ccc3ccccc3n2)cc1OC,?,29%[12.7 µM],33%,49%,6%,-1%
COc1ccc(-c2csc(NC(=O)CN3C(=O)NC4(CCCC4)C3=O)n2)cc1OC,-15%,56µM*,-21%,-2%,-22%,-11%
Cc1oc(-c2ccccc2)nc1Cn1cccc1C1=NC(c2ccccc2)CO1 (stereo not drawn),0%,35%[0.501 µM],-34%,5%,-29%,-5%
COC(=O)c1ccc(CSC2=NC[C@@H]3[C@@H]4C(=O)N(Cc5ccccc5)C(=O)[C@@H]4[C@](C)(C(=O)OC)N23)cc1,-23%,.,?,12%,.,2%
O=c1c2cc(N3CCOCC3)ccc2[nH]c(=S)n1CCN1CCCC1,0%,?,?,-1%,11%,-7%
COc1ccc(CNC(=O)CN(C(=O)c2csnn2)c2cccc3ccccc23)cc1,4%,-11%,-8%,-7%,-2%,5%
O=P(O)(O)C(O)(Cc1cccnc1)P(=O)(O)O,-17%[57.4 µM],18µM*,.,.,.,.
O=C1N/C(=N/NC(=O)c2cccc3ccccc23)S/C1=C\c1ccccc1OCc1ccccc1,-2%,3%[12.7 µM],-24%,36%,1%[57.1 µM],27µM*
COc1ccc(C(=O)N(C)c2ccccc2C(=O)NCCc2ccccc2)cc1,0%,2%,-6%,27%,-10%,1%
Cc1cccc(NC(=O)CSc2nc(-c3ccco3)nc3cc(=O)[nH]n23)c1,10%,14%[12.7 µM],-20%,27%,79µM*,.
c1ccc(CSc2nc3ncncc3[nH]2)cc1,-5%,-48%,-13%[11.4 µM],52%,-4%,-22%
COc1ccc(NC(=O)Cn2cc(C#N)c3ccccc32)cc1,-3%,4%,-23%,-17%,-10%,-21%
CC(c1ccc(O)cc1)(c1ccc(O)cc1)c1ccc(CCBr)cc1,?,79µM*,-33%,4%,?,-3%
CCCn1c(C)cc(/C=C(\C#N)C(=O)O)c1C,-27%,-27%,-24%,11%,2%,-13%
O=C(CCNC(=O)c1ccsc1)Nc1cccnc1N1CCCC1,-2%,.,.,.,.,.
CC(C)CC1=C/C(=C/c2ccc(-c3ccccc3)o2)C(=O)O1,13µM*,13µM*,?,?,45µM*,11µM*
COc1ccc(-n2c(-c3ccc(C)cc3)cc3c2CC(C)(C)CC3=O)c(OC)c1,2%,13µM*,18µM*,?,14µM*,.
O=C(/C=C/c1ccco1)N1CCN(S(=O)(=O)/C=C/c2ccccc2)CC1,?,50µM*,-13%,0%,?,-3%

# Screening data from PubChem BioAssay.
